Columns and labels:
POU1 (OCT1 POU domain) = POU1 (OCT1 POU domain) (human, UniProt P14859 260-458); assay: EMSA-SELEX-seq; no BOB1; 20 mM Tris-HCl pH 7.6, 140 mM NaCl, 10% glycerol, 0.5 mM EDTA, 0.05% Triton X-100, 0.1 mg/mL BSA, 0.1 mg/mL poly(dI-dC), 5 mM DTT, room temperature, 20 min; high values mean tight binding; details: protein: recombinant; dsDNA, one strand shown
Outline: (§1)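 After expression in E. coli BL21, tagged POU-domain proteins were purified under denaturing conditions and then renatured. Each binding reaction held 30 ng protein and 300 ng of a PCR-amplified double-stranded random 35-nt library in 20 μL Tris–HCl pH 7.6 binding buffer, with or without 28 ng coactivator protein, for 20 min at RT. Bands holding complexes were cut from native 6% PAGE, eluted and PCR-amplified across four rounds, and the output was Illumina-sequenced. The value given for binding preference is the share, in percent, of sequenced 8-mers fitting a motif pattern.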

POU2 (OCT2 POU domain) = target: T1, POU2 (OCT2 POU domain) (human, UniProt P09086 175-386); assay: as above; details: protein: recombinant; dsDNA, one strand shown
T1 sequence: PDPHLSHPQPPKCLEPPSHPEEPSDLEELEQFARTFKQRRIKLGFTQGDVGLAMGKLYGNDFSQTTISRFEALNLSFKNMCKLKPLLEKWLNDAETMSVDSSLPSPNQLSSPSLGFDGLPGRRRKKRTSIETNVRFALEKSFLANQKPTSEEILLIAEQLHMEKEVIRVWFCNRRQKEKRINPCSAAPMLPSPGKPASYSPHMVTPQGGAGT
Outline: as §1

[1] = target: POU1 (OCT1 POU domain);BOB1 (OBF1, OCA-B) (human;human, UniProt P14859;Q16633 260-458;1-256, |); assay: EMSA-SELEX-seq; with BOB1 (ternary complex band); 20 mM Tris-HCl pH 7.6, 140 mM NaCl, 10% glycerol, 0.5 mM EDTA, 0.05% Triton X-100, 0.1 mg/mL BSA, 0.1 mg/mL poly(dI-dC), 5 mM DTT, room temperature, 20 min; high values mean tight binding; details: protein: recombinant;recombinant; copies: 1;1; dsDNA, one strand shown
Outline: as §1

[2] = target: T2, POU2 (OCT2 POU domain);BOB1 (OBF1, OCA-B) (human;human, UniProt P09086;Q16633 175-386;1-256, |); assay: as above; details: protein: recombinant;recombinant; copies: 1;1; dsDNA, one strand shown
T2 sequence 1: T1 sequence
T2 sequence 2: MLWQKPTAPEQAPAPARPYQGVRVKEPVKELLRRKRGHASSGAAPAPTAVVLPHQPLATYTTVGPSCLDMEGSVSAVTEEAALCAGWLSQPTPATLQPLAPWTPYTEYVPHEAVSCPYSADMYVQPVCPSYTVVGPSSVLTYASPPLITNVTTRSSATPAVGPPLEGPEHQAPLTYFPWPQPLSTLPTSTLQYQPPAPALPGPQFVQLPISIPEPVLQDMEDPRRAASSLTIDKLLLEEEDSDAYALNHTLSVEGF
Outline: as §1

POU1 (OCT1 POU domain), sequence (P14859 260-458): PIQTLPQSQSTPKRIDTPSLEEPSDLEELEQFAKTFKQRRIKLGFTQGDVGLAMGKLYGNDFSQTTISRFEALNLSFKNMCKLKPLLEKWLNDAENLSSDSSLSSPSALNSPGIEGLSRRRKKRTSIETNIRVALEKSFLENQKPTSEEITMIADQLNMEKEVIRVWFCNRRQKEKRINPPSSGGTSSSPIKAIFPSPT

Row | Sequence | binding signal (POU1 (OCT1 POU domain)) | binding signal (POU2 (OCT2 POU domain)) | binding signal [1] | binding signal [2]
1 | AGTTAAAT | 0.219 % of ANNNNAAN 8-mers | 0.213 % of ANNNNAAN 8-mers | 0.217 % of ANNNNAAN 8-mers | 0.127 % of ANNNNAAN 8-mers
2 | ATAACAAC | 0.0252 % of ANNNNAAN 8-mers | 0.0391 % of ANNNNAAN 8-mers | 0.0222 % of ANNNNAAN 8-mers | 0.0347 % of ANNNNAAN 8-mers
3 | AGATCAAG | 0.0305 % of ANNNNAAN 8-mers | 0.0397 % of ANNNNAAN 8-mers | 0.0273 % of ANNNNAAN 8-mers | 0.0272 % of ANNNNAAN 8-mers
4 | AGCTCAAT | 0.037 % of ANNNNAAN 8-mers | 0.0316 % of ANNNNAAN 8-mers | 0.0261 % of ANNNNAAN 8-mers | 0.0223 % of ANNNNAAN 8-mers
5 | ACGAGAAG | 0.0217 % of ANNNNAAN 8-mers | 0.0288 % of ANNNNAAN 8-mers | 0.0269 % of ANNNNAAN 8-mers | 0.0347 % of ANNNNAAN 8-mers
6 | AGCACAAT | 0.0233 % of ANNNNAAN 8-mers | 0.0311 % of ANNNNAAN 8-mers | 0.0258 % of ANNNNAAN 8-mers | 0.0264 % of ANNNNAAN 8-mers
7 | AAGTCAAT | 0.0667 % of ANNNNAAN 8-mers | 0.0731 % of ANNNNAAN 8-mers | 0.0535 % of ANNNNAAN 8-mers | 0.0677 % of ANNNNAAN 8-mers
8 | ATACTAAG | 0.045 % of ANNNNAAN 8-mers | 0.0518 % of ANNNNAAN 8-mers | 0.0441 % of ANNNNAAN 8-mers | 0.0438 % of ANNNNAAN 8-mers
9 | ACGGAAAG | 0.0397 % of ANNNNAAN 8-mers | 0.0443 % of ANNNNAAN 8-mers | 0.0406 % of ANNNNAAN 8-mers | 0.0371 % of ANNNNAAN 8-mers
10 | AGCTCAAG | 0.0183 % of ANNNNAAN 8-mers | 0.0173 % of ANNNNAAN 8-mers | 0.0187 % of ANNNNAAN 8-mers | 0.0206 % of ANNNNAAN 8-mers
11 | ACCCAAAT | 0.0477 % of ANNNNAAN 8-mers | 0.0391 % of ANNNNAAN 8-mers | 0.0753 % of ANNNNAAN 8-mers | 0.0355 % of ANNNNAAN 8-mers
12 | ACCTGAAG | 0.0137 % of ANNNNAAN 8-mers | 0.0161 % of ANNNNAAN 8-mers | 0.0164 % of ANNNNAAN 8-mers | 0.0206 % of ANNNNAAN 8-mers
13 | ACGGCAAA | 0.0328 % of ANNNNAAN 8-mers | 0.0305 % of ANNNNAAN 8-mers | 0.0445 % of ANNNNAAN 8-mers | 0.0371 % of ANNNNAAN 8-mers
14 | ACCAAAAC | 0.0168 % of ANNNNAAN 8-mers | 0.0242 % of ANNNNAAN 8-mers | 0.032 % of ANNNNAAN 8-mers | 0.0206 % of ANNNNAAN 8-mers
15 | ATATGAAG | 0.0545 % of ANNNNAAN 8-mers | 0.0823 % of ANNNNAAN 8-mers | 0.0691 % of ANNNNAAN 8-mers | 0.0735 % of ANNNNAAN 8-mers
16 | ACGGAAAT | 0.087 % of ANNNNAAN 8-mers | 0.099 % of ANNNNAAN 8-mers | 0.142 % of ANNNNAAN 8-mers | 0.0792 % of ANNNNAAN 8-mers

Row | Sequence | binding signal (POU1 (OCT1 POU domain)) | binding signal (POU2 (OCT2 POU domain)) | binding signal [1] | binding signal [2]
17 | AGCCTAAC | 0.0153 % of ANNNNAAN 8-mers | 0.0144 % of ANNNNAAN 8-mers | 0.0109 % of ANNNNAAN 8-mers | 0.0157 % of ANNNNAAN 8-mers
18 | ACGACAAA | 0.0217 % of ANNNNAAN 8-mers | 0.0299 % of ANNNNAAN 8-mers | 0.0222 % of ANNNNAAN 8-mers | 0.0256 % of ANNNNAAN 8-mers
19 | ATTCAAAG | 0.281 % of ANNNNAAN 8-mers | 0.201 % of ANNNNAAN 8-mers | 0.314 % of ANNNNAAN 8-mers | 0.242 % of ANNNNAAN 8-mers
20 | ACGGGAAC | 0.0225 % of ANNNNAAN 8-mers | 0.027 % of ANNNNAAN 8-mers | 0.0215 % of ANNNNAAN 8-mers | 0.0231 % of ANNNNAAN 8-mers
21 | AGCCTAAT | 0.0503 % of ANNNNAAN 8-mers | 0.0811 % of ANNNNAAN 8-mers | 0.0324 % of ANNNNAAN 8-mers | 0.038 % of ANNNNAAN 8-mers
22 | AAAGGAAT | 0.0953 % of ANNNNAAN 8-mers | 0.124 % of ANNNNAAN 8-mers | 0.0901 % of ANNNNAAN 8-mers | 0.0925 % of ANNNNAAN 8-mers
23 | AACCGAAA | 0.0271 % of ANNNNAAN 8-mers | 0.0293 % of ANNNNAAN 8-mers | 0.0265 % of ANNNNAAN 8-mers | 0.0256 % of ANNNNAAN 8-mers
24 | AAATCAAC | 0.0759 % of ANNNNAAN 8-mers | 0.0921 % of ANNNNAAN 8-mers | 0.096 % of ANNNNAAN 8-mers | 0.0916 % of ANNNNAAN 8-mers
25 | ATTCAAAC | 0.153 % of ANNNNAAN 8-mers | 0.15 % of ANNNNAAN 8-mers | 0.199 % of ANNNNAAN 8-mers | 0.125 % of ANNNNAAN 8-mers
26 | AATCAAAA | 0.122 % of ANNNNAAN 8-mers | 0.099 % of ANNNNAAN 8-mers | 0.142 % of ANNNNAAN 8-mers | 0.0792 % of ANNNNAAN 8-mers
27 | ATTGGAAG | 0.0309 % of ANNNNAAN 8-mers | 0.0547 % of ANNNNAAN 8-mers | 0.0371 % of ANNNNAAN 8-mers | 0.0438 % of ANNNNAAN 8-mers
28 | ACTGAAAC | 0.0164 % of ANNNNAAN 8-mers | 0.019 % of ANNNNAAN 8-mers | 0.0238 % of ANNNNAAN 8-mers | 0.0173 % of ANNNNAAN 8-mers
29 | ACAACAAA | 0.0301 % of ANNNNAAN 8-mers | 0.0265 % of ANNNNAAN 8-mers | 0.0371 % of ANNNNAAN 8-mers | 0.0248 % of ANNNNAAN 8-mers
30 | AGAGGAAC | 0.0229 % of ANNNNAAN 8-mers | 0.0339 % of ANNNNAAN 8-mers | 0.0234 % of ANNNNAAN 8-mers | 0.0264 % of ANNNNAAN 8-mers
31 | AGGTAAAG | 0.0801 % of ANNNNAAN 8-mers | 0.0708 % of ANNNNAAN 8-mers | 0.116 % of ANNNNAAN 8-mers | 0.071 % of ANNNNAAN 8-mers
32 | AGCATAAG | 0.105 % of ANNNNAAN 8-mers | 0.129 % of ANNNNAAN 8-mers | 0.0441 % of ANNNNAAN 8-mers | 0.0627 % of ANNNNAAN 8-mers
